Measured values: paper PMC11006913
Where a chain is given by its changes, count along the chain named.

What was measured:
Experiment in all cases: PBM; 200 nM protein, PBS
Details in all cases: dsDNA, one strand shown
SIX6 [1] = biological target: T1, SIX6 (Homo sapiens, UniProt O95475 114-200, L167I)
T1 sequence: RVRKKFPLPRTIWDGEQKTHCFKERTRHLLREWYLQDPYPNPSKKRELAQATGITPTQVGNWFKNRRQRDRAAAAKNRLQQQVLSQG

SIX6 [2] = biological target: T2, SIX6 (Homo sapiens, UniProt O95475 114-200, L143V)
T2 sequence: T1 sequence with L30V, I54L

SIX6 [3] = biological target: T3, SIX6 (Homo sapiens, UniProt O95475 114-200, H141N)
T3 sequence: T1 sequence with H28N, I54L

SIX6 [4] = biological target: T4, SIX6 (Homo sapiens, UniProt O95475 114-200, T165P)
T4 sequence: T1 sequence with T52P, I54L

SIX6 [5] = biological target: T5, SIX6 (Homo sapiens, UniProt O95475 114-200, L167M)
T5 sequence: T1 sequence with I54M

SIX6 [6] = biological target: T6, SIX6 (Homo sapiens, UniProt O95475 114-200, L143M)
T6 sequence: T1 sequence with L30M, I54L

SIX6 [7] = biological target: T7, SIX6 (Homo sapiens, UniProt O95475 114-200, L143I)
T7 sequence: T1 sequence with L30I, I54L

SIX6 [8] = biological target: T8, SIX6 (Homo sapiens, UniProt O95475 114-200, T165G)
T8 sequence: T1 sequence with T52G, I54L

SIX6 [9] = biological target: T9, SIX6 (Homo sapiens, UniProt O95475 114-200, T139Q)
T9 sequence: T1 sequence with T26Q, I54L

SIX6 [10] = biological target: T10, SIX6 (Homo sapiens, UniProt O95475 114-200, T165A)
T10 sequence: T1 sequence with T52A, I54L

SIX6 [11] = biological target: T11, SIX6 (Homo sapiens, UniProt O95475 114-200, L167V)
T11 sequence: T1 sequence with I54V

SIX6 [12] = biological target: T12, SIX6 (Homo sapiens, UniProt O95475 114-200)
T12 sequence: T1 sequence with I54L

SIX6 [13] = biological target: T13, SIX6 (Homo sapiens, UniProt O95475 114-200, T165I)
T13 sequence: T1 sequence with T52I, I54L

HOXA2 [14] = biological target: HOXA2 (Homo sapiens, UniProt O43364 129-215, R185T)
Chain of HOXA2 (Homo sapiens, UniProt O43364 129-215, R185T) (O43364 129-215 R185T): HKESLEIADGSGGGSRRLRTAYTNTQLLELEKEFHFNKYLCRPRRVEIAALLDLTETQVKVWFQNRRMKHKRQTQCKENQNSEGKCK

HOXA2 [15] = biological target: HOXA2 (Homo sapiens, UniProt O43364 129-215, R185K)
Chain of HOXA2 (Homo sapiens, UniProt O43364 129-215, R185K) (O43364 129-215 R185K): as the sequence (O43364 129-215 R185T) above, with T57K counted along it

HOXA2 [16] = biological target: HOXA2 (Homo sapiens, UniProt O43364 129-215, Y150S)
Chain of HOXA2 (Homo sapiens, UniProt O43364 129-215, Y150S) (O43364 129-215 Y150S): as the sequence (O43364 129-215 R185T) above, with Y22S, T57R counted along it

HOXA2 [17] = biological target: HOXA2 (Homo sapiens, UniProt O43364 129-215)
Chain of HOXA2 (Homo sapiens, UniProt O43364 129-215) (O43364 129-215): as the sequence (O43364 129-215 R185T) above, with T57R counted along it

Sequence	binding signal (SIX6 [1])	binding signal (SIX6 [2])	binding signal (SIX6 [3])	binding signal (SIX6 [4])	binding signal (SIX6 [5])	binding signal (SIX6 [6])	binding signal (SIX6 [7])	binding signal (SIX6 [8])	binding signal (SIX6 [9])	binding signal (SIX6 [10])	binding signal (SIX6 [11])	binding signal (SIX6 [12])	binding signal (SIX6 [13])	binding signal (HOXA2 [14])	binding signal (HOXA2 [15])	binding signal (HOXA2 [16])	binding signal (HOXA2 [17])
GGGGGCCA	8.93 upbm affinity estimate (log intensity, higher = more binding, comparable within an allelic series)	8.85 upbm affinity estimate (log intensity, higher = more binding, comparable within an allelic series)	8.92 upbm affinity estimate (log intensity, higher = more binding, comparable within an allelic series)	8.83 upbm affinity estimate (log intensity, higher = more binding, comparable within an allelic series)	9.04 upbm affinity estimate (log intensity, higher = more binding, comparable within an allelic series)	9.04 upbm affinity estimate (log intensity, higher = more binding, comparable within an allelic series)	8.87 upbm affinity estimate (log intensity, higher = more binding, comparable within an allelic series)	8.92 upbm affinity estimate (log intensity, higher = more binding, comparable within an allelic series)	9.03 upbm affinity estimate (log intensity, higher = more binding, comparable within an allelic series)	9.09 upbm affinity estimate (log intensity, higher = more binding, comparable within an allelic series)	9.02 upbm affinity estimate (log intensity, higher = more binding, comparable within an allelic series)	9.03 upbm affinity estimate (log intensity, higher = more binding, comparable within an allelic series)	9.05 upbm affinity estimate (log intensity, higher = more binding, comparable within an allelic series)				
AACGCGGC	8.99 upbm affinity estimate (log intensity, higher = more binding, comparable within an allelic series)	8.99 upbm affinity estimate (log intensity, higher = more binding, comparable within an allelic series)	8.99 upbm affinity estimate (log intensity, higher = more binding, comparable within an allelic series)	9.03 upbm affinity estimate (log intensity, higher = more binding, comparable within an allelic series)	8.95 upbm affinity estimate (log intensity, higher = more binding, comparable within an allelic series)	9.03 upbm affinity estimate (log intensity, higher = more binding, comparable within an allelic series)	8.92 upbm affinity estimate (log intensity, higher = more binding, comparable within an allelic series)	8.8 upbm affinity estimate (log intensity, higher = more binding, comparable within an allelic series)	8.99 upbm affinity estimate (log intensity, higher = more binding, comparable within an allelic series)	8.84 upbm affinity estimate (log intensity, higher = more binding, comparable within an allelic series)	8.94 upbm affinity estimate (log intensity, higher = more binding, comparable within an allelic series)	8.94 upbm affinity estimate (log intensity, higher = more binding, comparable within an allelic series)	8.96 upbm affinity estimate (log intensity, higher = more binding, comparable within an allelic series)				
CGGCCACC	8.7 upbm affinity estimate (log intensity, higher = more binding, comparable within an allelic series)	8.6 upbm affinity estimate (log intensity, higher = more binding, comparable within an allelic series)	8.63 upbm affinity estimate (log intensity, higher = more binding, comparable within an allelic series)	8.71 upbm affinity estimate (log intensity, higher = more binding, comparable within an allelic series)	8.67 upbm affinity estimate (log intensity, higher = more binding, comparable within an allelic series)	8.54 upbm affinity estimate (log intensity, higher = more binding, comparable within an allelic series)	8.75 upbm affinity estimate (log intensity, higher = more binding, comparable within an allelic series)	8.72 upbm affinity estimate (log intensity, higher = more binding, comparable within an allelic series)	8.67 upbm affinity estimate (log intensity, higher = more binding, comparable within an allelic series)	8.71 upbm affinity estimate (log intensity, higher = more binding, comparable within an allelic series)	8.66 upbm affinity estimate (log intensity, higher = more binding, comparable within an allelic series)	8.55 upbm affinity estimate (log intensity, higher = more binding, comparable within an allelic series)	8.64 upbm affinity estimate (log intensity, higher = more binding, comparable within an allelic series)				
CCCCAGCG	9.09 upbm affinity estimate (log intensity, higher = more binding, comparable within an allelic series)	8.99 upbm affinity estimate (log intensity, higher = more binding, comparable within an allelic series)	9.25 upbm affinity estimate (log intensity, higher = more binding, comparable within an allelic series)	9.01 upbm affinity estimate (log intensity, higher = more binding, comparable within an allelic series)	9.24 upbm affinity estimate (log intensity, higher = more binding, comparable within an allelic series)	9.04 upbm affinity estimate (log intensity, higher = more binding, comparable within an allelic series)	9 upbm affinity estimate (log intensity, higher = more binding, comparable within an allelic series)	9.14 upbm affinity estimate (log intensity, higher = more binding, comparable within an allelic series)	9.23 upbm affinity estimate (log intensity, higher = more binding, comparable within an allelic series)	9.18 upbm affinity estimate (log intensity, higher = more binding, comparable within an allelic series)	9.13 upbm affinity estimate (log intensity, higher = more binding, comparable within an allelic series)	9.15 upbm affinity estimate (log intensity, higher = more binding, comparable within an allelic series)	9.2 upbm affinity estimate (log intensity, higher = more binding, comparable within an allelic series)				
CCCTAGGG	8.88 upbm affinity estimate (log intensity, higher = more binding, comparable within an allelic series)	8.72 upbm affinity estimate (log intensity, higher = more binding, comparable within an allelic series)	8.93 upbm affinity estimate (log intensity, higher = more binding, comparable within an allelic series)	8.83 upbm affinity estimate (log intensity, higher = more binding, comparable within an allelic series)	8.9 upbm affinity estimate (log intensity, higher = more binding, comparable within an allelic series)	8.91 upbm affinity estimate (log intensity, higher = more binding, comparable within an allelic series)	8.92 upbm affinity estimate (log intensity, higher = more binding, comparable within an allelic series)	8.95 upbm affinity estimate (log intensity, higher = more binding, comparable within an allelic series)	9.15 upbm affinity estimate (log intensity, higher = more binding, comparable within an allelic series)	8.86 upbm affinity estimate (log intensity, higher = more binding, comparable within an allelic series)	9.08 upbm affinity estimate (log intensity, higher = more binding, comparable within an allelic series)	8.85 upbm affinity estimate (log intensity, higher = more binding, comparable within an allelic series)	8.92 upbm affinity estimate (log intensity, higher = more binding, comparable within an allelic series)	7.32 upbm affinity estimate (log intensity, higher = more binding, comparable within an allelic series)	10.4 upbm affinity estimate (log intensity, higher = more binding, comparable within an allelic series)	10.3 upbm affinity estimate (log intensity, higher = more binding, comparable within an allelic series)	7.33 upbm affinity estimate (log intensity, higher = more binding, comparable within an allelic series)
CCCGGGAC	8.81 upbm affinity estimate (log intensity, higher = more binding, comparable within an allelic series)	9.03 upbm affinity estimate (log intensity, higher = more binding, comparable within an allelic series)	8.97 upbm affinity estimate (log intensity, higher = more binding, comparable within an allelic series)	8.99 upbm affinity estimate (log intensity, higher = more binding, comparable within an allelic series)	9.01 upbm affinity estimate (log intensity, higher = more binding, comparable within an allelic series)	9.18 upbm affinity estimate (log intensity, higher = more binding, comparable within an allelic series)	9.04 upbm affinity estimate (log intensity, higher = more binding, comparable within an allelic series)	9.17 upbm affinity estimate (log intensity, higher = more binding, comparable within an allelic series)	9.14 upbm affinity estimate (log intensity, higher = more binding, comparable within an allelic series)	9.12 upbm affinity estimate (log intensity, higher = more binding, comparable within an allelic series)	8.96 upbm affinity estimate (log intensity, higher = more binding, comparable within an allelic series)	9.07 upbm affinity estimate (log intensity, higher = more binding, comparable within an allelic series)	9.02 upbm affinity estimate (log intensity, higher = more binding, comparable within an allelic series)				
